Results filed as inconclusive are left out. A number with no mark means an inactive call. Calls of active or inactive are those of the source. The call rests on the fitted dose curve; in most records, active means well fitted inhibition curve with a large enough effect; inconclusive means small, poorly fitted or top-dose-only effect; inactive means no such curve, though single readings can be large or run the other way.
Assay: qHTS assay for measurement of the activity of small molecule inhibitors on Zika virus induced Caspase-3 activity in human iPSC derived neural progenitor cells (hNPCs) (AID 1224857); further: nearly all actives have a fitted effect of over 65% in size
Settings: hNPCs ZIKV-induced caspase-3/7, Caspase-Glo luminescence, 6 h; series mostly up to 45.7 µM; activity change, negative = inhibition: at the top concentration
From the text: National Center for Advancing Translational Sciences [NCATS]
Johns Hopkins University School of Medicine
Increase in the Caspase-3 activity indicates an activation of apoptosis cell death pathway caused by Zika virus infection in certain types of neuronal cells including human neural progenitor cells (hNPCs), astrocytes, and astrocytoma cell line (SNB-19). This cell-based caspase-3 activity assay measures the increased caspase-3 activity in the human iPSC derived neural progenitor cells (hNPCs) after a 6-hour Zika virus infection with a luminescence readout. A decrease in the luminescence signal in this assay by small molecule treatment indicates an inhibitory effect of that small molecule on the Zika virus induced caspase-3 activity that may correlate with its effect on reduction of Zika virus caused cell death.
The medium for hNPCs consists of DMEM/F12, N2 supplement (ThermoFisher, Cat.# 17502048), NEAA (ThermoFisher, Cat. # 11140050), 2 ug/ml heparin, 2 uM cyclopamine, and B27 (ThermoFisher, Cat. # 17504044). A Caspase-Glo 3/7 assay kit (catalog number G8092; Promega, Madison, WI) was used to detect caspase-3 activity induced by Zika virus infection in human cells. The reagent mixture was reconstituted as described in the protocol from the manufacturer. Polystyrene tissue culture treated and PDL coated white plates were obtained from Greiner Bio-One (Monroe, NC). Cells were seeded in 384- or 1536-well assay plates and cultured at 37 C with 5% CO2 for 16 to 20 hours. The typical cell seeding density in the 1536-well plate assay is 350 cells/well in 3 ul medium for hNPCs in tissue culture treated plates. Compounds were added to cells and incubated for one hour before addition of ZIKV solution to cells (2 FFU/cell). After incubation at 37 C with 5% CO2 for 6 hours, the reagent mixture of Caspase-Glo 3/7 assay kit was added to each well, followed by incubation at room temperature for 30 minutes. The luminescence intensity of the assay plates was measured using a ViewLux plate reader (PerkinElmer). Data were normalized by using the cell-containing wells without ZIKV as a negative control (0% induction of caspase 3/7 activity) and wells containing ZIKV infected cells (Caspase-3 activity induced) as a positive control (100% induction of caspase 3 activity). The percentage inhibitions of the increased Caspase-3 activity by small molecule inhibitors were then calculated.
Potency means the concentration at half of the fitted maximal effect.

| SMILES | activity change, negative = inhibition [%] | Potency |
| --- | --- | --- |
| O=C1Nc2ccc(Cl)cc2C(C#CC2CC2)(C(F)(F)F)O1 (stereo not given) | 30.9 |  |
| CC(C)n1nc(-c2ccc3oc(N)nc3c2)c2c(N)ncnc21 | 45.6 |  |
| CCN(CC)CCNC(=O)c1ccc(N)cc1 |  | inactive |
| CC(=O)O[C@]1(C(C)=O)CC[C@H]2[C@@H]3C=C(Cl)C4=CC(=O)[C@@H]5C[C@@H]5[C@]4(C)[C@H]3CC[C@@]21C |  | inactive |
| COc1ccccc1N1CCN(CCCNc2cc(=O)n(C)c(=O)n2C)CC1 |  | inactive |
| COc1ccc(-n2c(C)c([N+](=O)[O-])c3ccc(O)cc32)cc1 | 2.24 |  |
| O=C(Nc1ccccc1-c1cn2c(CN3CCNCC3)csc2n1)c1cnc2ccccc2n1 |  | 18.7 µM (active) |
| CCC(CC)[C@H](NC(C)=O)[C@@H]1[C@H](O)[C@@H](C(=O)O)C[C@@H]1N=C(N)N | -11.6 |  |
| O=c1cc(-c2cccc3c2Sc2ccccc2S3)oc(N2CCOCC2)c1 | 47.3 |  |
| COc1ncc(-c2ccc3nccc(-c4ccnnc4)c3c2)cc1NS(=O)(=O)c1ccc(F)cc1F | 156 |  |
| COC1CCC(N(C(=O)C2CCC(C)CC2)c2cc(C3=CCCCC3)sc2C(=O)O)CC1 (stereo not given) | -0.496 |  |
| CC(C)[C@H](CO)Nc1nc(Nc2ccc(C(=O)O)c(Cl)c2)c2ncn(C(C)C)c2n1 | 15.6 |  |
| CCOc1ccc(Nc2nc(-c3c(C)nc4ccccn34)cs2)cc1 | 13.7 |  |
| CN(C)Cc1ccc(-c2nc3cccc4c3n2CCNC4=O)cc1 | 39.6 |  |
| c1ccc2c(-c3cnn4cc(-c5ccc(N6CCNCC6)cc5)cnc34)ccnc2c1 | -31 |  |
| CC(C)(C)OC(=O)N[C@H]1CCCCCC=C[C@@H]2C[C@@]2(C(=O)NS(=O)(=O)C2CC2)NC(=O)[C@@H]2C[C@@H](OC(=O)N3Cc4cccc(F)c4C3)CN2C1=O | 28.6 |  |
| C[C@]12CC[C@@H]3c4ccc(O)cc4C[C@@H](CCCCCCCCCS(=O)CCCC(F)(F)C(F)(F)F)[C@H]3[C@H]1CC[C@H]2O (stereo not given in full) | 26 |  |
| COc1ccc2c(Oc3ccc(NC(=O)c4c(C)n(CC(C)(C)O)n(-c5ccccc5)c4=O)cc3F)ccnc2c1 | 65.7 |  |
| CC1=C(/C=C/C(C)=C/C=C/C(C)=C/C(=O)Nc2ccc(O)cc2)C(C)(C)CCC1 |  | inactive |
| COCCOc1nc(-c2ccc(Cl)c(Cl)c2)n(-c2ccc(NC(=O)CCl)cc2)n1 | 66.7 |  |

| SMILES | activity change, negative = inhibition [%] | Potency |
| --- | --- | --- |
| COc1cccc(-c2cc(=O)c3ccccc3o2)c1N |  | 18.7 µM (active) |
| O=C1NC(=O)C(=Cc2ccc3nccnc3c2)S1 |  | 14.4 µM (active) |
| C[C@]12CCC3c4ccc(O)cc4CCC3C1CCC2=O (stereo not given in full) | -12.2 |  |
| CCOC(=O)C1=C(N)Oc2ccc(Br)cc2C1C(C#N)C(=O)OCC (stereo not given) | 131 |  |
| CCC(=O)O[C@]1(C(=O)CO)CC[C@H]2[C@@H]3CCC4=CC(=O)CC[C@]4(C)[C@@H]3CC[C@@]21C | 41.8 |  |
| COC[C@@H](c1ccc(C(F)(F)F)cc1)N1CCN(C2(C)CCN(C(=O)c3c(C)ncnc3C)CC2)C[C@H]1C | 81.1 |  |
| O=C(O)c1cc(O)c2c(c1)C(=O)c1cccc(O)c1C2=O |  | 38.2 µM (active) |
| CC/C(=C(\c1ccccc1)c1ccc(OCCN(C)C)cc1)c1ccccc1 |  | inactive |
| CC(=O)O[C@]1(C(C)=O)CC[C@@H]2[C@@H]3C[C@H](C)C4=CC(=O)CC[C@]4(C)[C@H]3CC[C@@]21C | 49.7 |  |
| Cc1ccc([C@@H]2O[C@H](CO)[C@@H](O)[C@H](O)[C@@H]2O)cc1Cc1ccc(-c2ccc(F)cc2)s1 | 14.6 |  |
| CCc1ccc(OCc2ccccc2C(=O)Nc2ccc3nc(C)cc(N)c3c2)cc1 | -26.4 |  |
| CC(=O)CCCCn1c(=O)c2c(ncn2C)n(C)c1=O |  | inactive |
| CCn1c(C(=O)N(C2CC2)C2CC2)cc2c3c(ncn3C)c(Nc3cc(C)n(C)n3)nc21 | 22.5 |  |
| CC(C)(C)COc1ccc(-n2cc(C(=O)O)cn2)cc1C#N |  | 14.8 µM (active) |
| CC1(C)CCC[C@@]2(C)[C@@H]1CC[C@@]1(C)OC(=O)C[C@H]21 | 14 |  |
| CC(C)n1cnc2c(NCCCCCCNC(=O)OC(C)(C)C)nc(NCCO)nc21 | -30.1 |  |
| O=c1cc(-c2ccccc2)oc2cc(O)cc(O)c12 |  | 20.9 µM (active) |
| CC(C(=O)O)c1ccc(-c2ccccc2)c(F)c1 (stereo not given) |  | 16.6 µM (active) |
| C[N+](C)(C)CCCCCC[N+](C)(C)C |  | inactive |
| CO[C@@H](C(=O)N1Cc2[nH]nc(NC(=O)c3ccc(N4CCN(C)CC4)cc3)c2C1)c1ccccc1 | 43.6 |  |

— PubChem BioAssay (NCATS)
